This is an account of results in PubChem BioAssay.

Molecules are shown by their SMILES. Calls of active or inactive are those of the source. No rule for the calls is given here.

For orientation: inhibition means the share of the control response that was lost under treatment.

The test in a line: Brca1-Bard1 BiLC signal decrease – luminescence, single concentration, counter-screen for Mdm2/MdmX interaction inhibitor project, confirmation (AID 504668). As to conditions: Brca1/Bard1 bimolecular luciferase complementation counterscreen, at 8 µM, stronger effect = higher value.
For `CC(=O)NC(=S)Nc1ccc(NC(=S)NC(=O)/C=C/c2ccco2)cc1`, the inhibition is 35% (active). In the case of `Cc1cc(C(=O)Nc2ccc(Cl)cc2)c(C)n1-c1ccccc1` it was 30.6% (active). In the case of `CC(=O)/C(C#N)=C1\NC(=O)C(Cc2cc(Cl)ccc2Cl)S1` (centres undefined) it was 31.2% (active); in that of `CC(C)C(=O)NC(c1ccco1)c1ccc2cccnc2c1O` (centres undefined), 24% (active). As for `COc1ccccc1-c1cc(C(F)(F)F)nc(S(=O)(=O)CCCC(=O)Nc2cc(C)on2)n1`, the inhibition was 32.8% (active).

Consider `CN(C)CCCNC(=O)/C(=C\c1ccc(-c2ccc(Br)cc2)o1)NC(=O)c1ccccc1`, for which the inhibition was 29.2% (active). As to `COc1ccc(C(=O)C(CN2CCOCC2)c2ccccc2)cc1` (centres undefined), the inhibition was 27.4% (active). In the case of `COc1ccc2cc3c(N)nn(C(=O)c4cccc([N+](=O)[O-])c4)c3nc2c1` it was 32.1% (active); in that of `Cc1cc(C)cc(OCc2nc3ncc(Br)cc3[nH]2)c1`, 30.8% (active). In the case of `O=c1c2ccccc2nc(COc2ccccc2)n1/N=C/c1ccc(O)cc1O` it was 31% (active); in that of `CCS(=O)(=O)c1ccc(N=Nc2ccc(O)c3ncccc23)c(OC)c1`, 31.8% (active).

Turning to `COc1ccccc1-c1cc(C(F)(F)F)nc(S(=O)(=O)CCCC(=O)NC(C)C)n1`, the inhibition was 31.4% (active).

Turning to `Cc1ncc(CO)c(/C=N/Nc2ccc(C(F)(F)F)cn2)c1O`, the inhibition was 33.8% (active). In the case of `Cc1noc(-c2ccc(C(F)(F)F)cc2)c1NC(=O)Nc1ccc(Cl)cc1` it was 24.2% (active); in that of `COc1ccc([C@@H]2[C@@H]3C(=O)N(C(C)(C)C)C(=O)[C@@H]3[C@]3(Cc4ccc(Cl)cc4)C(=O)N(c4ccc(Br)cc4)C(=O)N23)cc1`, 26.6% (active). Regarding `CCn1c(C)cc(C(=O)CN2C(=O)c3ccccc3S2(=O)=O)c1C`, the inhibition is 23.2% (active).

Regarding `COc1cccc(C(NC(C)=O)c2ccc3cccnc3c2O)c1` (centres undefined), the inhibition is 29.3% (active). As to `CC(=O)NC(c1cc(Cl)c2cccnc2c1O)C1CC1` (centres undefined), the inhibition was 33.4% (active). For the molecule `O=C(CCN1C(=O)/C(=C/c2ccccc2F)SC1=S)NCCc1ccc(O)cc1`, the inhibition is 33% (active). On to `O=C(CCCN1C(=O)/C(=C\c2cccs2)SC1=S)Nc1ccc(O)cc1`, for which the inhibition is 31.8% (active).

Regarding `C=CCc1cccc(/C=N/NC(=O)CNc2ccccc2)c1O`, the inhibition was 32.9% (active). Consider `Cc1ccc(-c2csc(=Nc3cccnc3)n2CCCn2ccnc2)cc1C`, for which the inhibition is 24.3% (active).

For `O=C(/C=C/c1ccc2ccccc2n1)N1CCN(S(=O)(=O)c2ccc(F)cc2)CC1`, the inhibition is 35.1% (active). As to `Cn1c(C(=O)NCc2cccs2)cc2oc3ccccc3c21`, the inhibition is 27.7% (active). Regarding `C=CCN=C1NN=C(c2cc(C)n(CCOC)c2C)CS1`, the inhibition is 31% (active). In the case of `CCOc1ccc(C(=O)N/N=C(\c2ccccc2)c2ccccn2)cc1` it was 30.1% (active); in that of `S=c1[nH]nc(-c2cc(-c3ccccc3)n[nH]2)n1/N=C/C(Br)=C/c1ccccc1`, 24.2% (active). `C=C1C(O)[C@@H]2O[C@]3(CC[C@H](/C=C/C(C)[C@@H]4CC(C)=CC5(O[C@H](C[C@@](C)(O)CO)CCC5O)O4)O3)CC[C@H]2O[C@@H]1C(O)CC(C)[C@H]1OC2(CCCCO2)CCC1C` (some centres undefined): the inhibition was 33.4% (active).

Take `CCC(=O)NC(c1ccccc1OC)c1ccc2cccnc2c1O` (centres undefined): the inhibition is 32.5% (active). With `O=C(N/N=C\c1c(O)ccc2ccccc12)c1ccc(O)cc1`, the inhibition was 31.7% (active).

With `CN(Cc1ccccc1)C(=O)c1ccc(NC(=O)C2CCN(C(=O)OC(C)(C)C)CC2)cc1`, the inhibition is 31.6% (active). As for `Oc1ccc(/C=N/Nc2nc(-c3ccccc3F)nc3ccccc23)c(O)c1`, the inhibition was 31% (active).

Turning to `Oc1ccc(CNc2ccccc2F)c2cccnc12`, the inhibition was 30.8% (active). In the case of `COc1cccc(-c2sc3ccc(OC)cc3c2-c2ccc(OCCN3CCCC3)cc2)c1` it was 27.8% (active); in that of `Oc1ccc(CN2CCc3ccccc3C2)c2cccnc12`, 24.4% (active). On to `CC(C)(C)N1C(=O)[C@H]2[C@@H](c3ccc(Br)cc3)N3C(=O)N(c4ccc(Br)cc4)C(=O)[C@@]3(Cc3ccccc3)[C@H]2C1=O`, for which the inhibition was 35.6% (active). In the case of `CC(=O)Oc1c(-c2ccc(Br)o2)oc2ccccc2c1=O` it was 29.9% (active). `O=C(Nc1ccncc1NC(=O)c1cccc([N+](=O)[O-])c1)c1cccc([N+](=O)[O-])c1`: the inhibition was 31% (active). As to `CCOc1ccc2nc(NC3=NC(c4ccc(OC)cc4)CC(=O)N3)nc(C)c2c1` (centres undefined), the inhibition is 30.6% (active).
